Source: PubChem (National Center for Advancing Translational Sciences (NCATS))
GPT2 inhibitor = inhibitors of human GPT2 alanine aminotransferase | Q8TD30 | Recombinant GPT2, coupled pyruvate oxidase/HRP Amplex Red fluorescence | Potency, µM (doses to about 57.7 µM), without a hit: at the highest dose activity change, negative = inhibition, most hits filed as inhibitors | 0.25% of 100,000 active | AID 1671188; note: nearly all actives have a fitted effect of over 60% in size
Target sequence (Q8TD30 whole entry, looked up): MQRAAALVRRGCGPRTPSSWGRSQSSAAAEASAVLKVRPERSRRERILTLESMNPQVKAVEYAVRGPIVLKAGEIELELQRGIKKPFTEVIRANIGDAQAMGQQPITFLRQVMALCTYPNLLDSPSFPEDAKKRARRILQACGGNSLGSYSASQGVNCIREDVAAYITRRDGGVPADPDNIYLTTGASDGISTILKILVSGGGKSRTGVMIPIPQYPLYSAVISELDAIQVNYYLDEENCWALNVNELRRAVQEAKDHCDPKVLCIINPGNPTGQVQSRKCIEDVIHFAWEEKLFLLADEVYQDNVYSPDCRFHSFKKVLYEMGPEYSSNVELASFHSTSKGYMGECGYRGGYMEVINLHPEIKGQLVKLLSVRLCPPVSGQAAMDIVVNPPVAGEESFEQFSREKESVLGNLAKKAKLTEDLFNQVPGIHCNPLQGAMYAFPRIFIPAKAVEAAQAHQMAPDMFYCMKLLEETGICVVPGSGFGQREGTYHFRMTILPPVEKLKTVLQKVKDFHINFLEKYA
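Fluorescence read-out: pyruvate from GPT2 turnover coupled to pyruvate oxidase, HRP and Amplex Red (0.2mM ThPP, 0.2U/mL PO and HRP, 50uM Amplex final). Substrates 250uM a-KG, 2mM L-alanine; enzyme 10ng/uL; 30 min RT.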
3T3 cytotox = NIH 3T3 cell cytotoxicity. NIH 3T3 viability, CellTiter-Glo ATP luminescence, 48-72 h. Potency, µM (doses to about 96.7 µM), without a hit: at the top dose activity change, negative = cytotoxicity, usual class: inhibitors. 4.3% of 94,000 active; note: nearly all actives have a fitted effect of over 55% in size
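Cytotoxicity is measured as loss of cellular ATP: NIH 3T3 cells (400/well) are exposed to compound for 48 or 72 hr at 37 °C, then CellTiter-Glo luminescence is imaged after 10 min at room temperature.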
hNpr1 antagonist = blocks ANP-stimulated signaling of human Npr1 receptor; P16066; 1.6% of 76,000 active; HEK293 hNpr1 GloSensor cGMP, ANP-stimulated luminescence; Potency, µM (titrated, usually from 46.3 µM), for inactives: at the top dose activity change, negative = inhibition, most hits filed as inhibitors; calls by dose curve; note: nearly all actives have a fitted effect of over 60% in size
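HEK293 cells stably expressing human Npr1 and cGMP GloSensor pGS-40F, loaded 2 h with 2% GloSensor reagent, given compound 30 min at room temperature. Luminescence read before and 20 min after 0.1 nM hNppA.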
Luciferase inh = blocks purified firefly luciferase enzyme activity; 2.5% of 76,000 active; purified P. pyralis luciferase, luminescence, biochemical; P08659; Potency, µM (highest dose often 115 µM), hits mostly inhibitors; note: nearly all actives have a fitted effect of over 65% in size
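Purified 10nM P. pyralis luciferase with 10uM D-luciferin and 10uM ATP in 50mM Tris acetate pH 7.5, 10mM Mg acetate, 0.01% Tween-20, 0.05% BSA. qHTS titration; luminescence read by CCD imager.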
HEK293 tox = kills HEK 293 cells; HEK 293 viability, ATP luminescence (CellTiter-Glo), 48-72 h; 6.6% of 94,000 active; Potency, µM (top dose mostly 115 µM), for inactives: at the highest dose activity change, negative = cytotoxicity, usual class: inhibitors; note: nearly all actives have a fitted effect of over 60% in size
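HEK 293 cells at 250 cells/well were exposed to compounds by pintool transfer for 48 or 72 hr at 37 degree Celsius, 5% CO2. Viability was read as ATP-coupled luminescence with CellTiter-Glo after 10 min at room temperature.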
Active calls of the source: *; i = inactive; ? = inconclusive; nt = no result shown; ! = a repeat was not active; [ ] = dose if it differs, or a comment. Most compounds without a hit are left out; they make up all but 10% or so of the library. Unless noted, calls come from the whole dose curve; as a rule, active = well fitted curve in the direction sought with a large enough effect; inconclusive = small, poorly fitted or top-dose-only effect, or another doubt; inactive = no such curve, though single readings can be large; an effect the other way counts as inactive or inconclusive. % is set by controls: 0 for no effect and ±100 for the full control effect; potency is the fitted concentration of half-maximal effect.

SMILES	GPT2 inhibitor	3T3 cytotox	hNpr1 antagonist	Luciferase inh	HEK293 tox
O=S(=O)(Cc1ccccc1)N1CCC(Oc2ccc(-c3noc(C4CC4)n3)cc2)C1 (stereo not given)	i	?	?	i	39.8µM*
O=C(CCc1ccccc1)N1CCNc2cnc(Nc3ccc(-n4ccnc4)cc3)nc2C1	-14.4%	?	-1.6%	i	?
FC(F)(F)c1ccc(-c2noc([C@@H]3Cc4nc[nH]c4CN3CC3CCCCC3)n2)cc1	?	28.2µM*	-17.3%[70.6 µM]	i	31.6µM*
Cc1cc2cc(-c3c(C)noc3C)nc(NCCN(C)C)c2o1	4.8%[88.5 µM]	?	-3.0%[70.6 µM]	i	100µM*
CCc1ccc(C(=O)N2C[C@@H](CO)[C@H](c3ccccn3)C2)cc1	i	-14.0%	2.7%	i	-19.0%
Cc1noc2c(NC3CCN(C)CC3)cc(-c3ccc(F)cc3)nc12	5.0%[88.5 µM]	10µM*	0.9%[70.6 µM]	i	63.1µM*
COc1ccc(-c2nc(C)nc3c2CN([S+](=O)([O-])c2cccs2)CC3)cc1	-4.8%	28.2µM*	nt	nt	i
OCC1CCN(Cc2cc3cc4c(cc3nc2-c2ccc(Cl)cc2)OCO4)CC1	i	?	-2.9%	31.6µM*	?
Cc1ccc(CN2C[C@@H]3C[C@H]2C(=O)N(CC2CC2)c2ccccc2O3)cc1	-17.0%[88.5 µM]	100µM*	-18.4%[70.6 µM]	i	100µM*
O=C(c1ccc(OC2CCN(C(=O)c3cccs3)CC2)nc1)N1CCOCC1	?	?	0.4%	i	-18.0%
Cc1cccc(C)c1N1C(C(=O)OC(C)(C)C)=C(O)c2ccccc2S1(=O)=O	nt	20µM*	nt	nt	?
O=C(NCc1ccccc1)c1ccc2nnc(C3CCCC3)n2c1	i	79.4µM*	nt	nt	-36.1%[172 µM]
Cc1cc(C)n(CC(=O)N2CC(N(C)Cc3cccnc3)C2)n1	0.7%	i	1.0%	35.5µM*	8.6%
COc1ccc(NC(=O)c2ccc3c(c2)N(C)C2CCCN2C3=O)cc1OC (stereo not given)	i	-28.8%	0.2%	i	?
O=C(Nc1ccc(Oc2ccccc2)cc1)N[C@H]1CO[C@H]2[C@@H]1OC[C@@H]2n1nnnc1Oc1ccc(-n2cncn2)cc1	-0.1%	?	-24.6%	i	25.1µM*
O=C(C1CCCCC1)N1Cc2[nH]cnc2C[C@H]1c1nc(-c2ccc3ccccc3c2)no1	-7.1%[88.5 µM]	79.4µM*	-21.7%[70.6 µM]	?	?
Cc1nn(C)c(C)c1S(=O)(=O)N1CCCC(CO)(Cc2ccccc2)C1 (stereo not given)	?	-27.0%	1.4%	i	-19.8%
COc1ccc(-n2cc(CN3C[C@@H](C)O[C@@H](C)C3)c(-c3cccc(F)c3)n2)cc1	-6.0%	-19.1%	-1.1%	i	?
O=S(=O)(Cc1ccccc1)N[C@H]1CO[C@H]2[C@@H]1OC[C@@H]2Nc1nccc(-c2cccc(F)c2)n1	-7.6%	?	?	i	31.6µM*
COCCNC(=O)CCCN1C(=O)COc2ccc(C(=O)COc3ccc(C(C)(C)C)cc3)cc21	i	?	-16.1%	14.1µM*	?
COCc1nc(-c2ccc(OC3CCN(C(=O)c4sc(C)nc4C)C3)cc2)no1 (stereo not given)	-8.9%	-20.2%	-14.7%	i	?
CC(C)(C)c1cnc(CSc2cnc(NC(=O)C3CCNCC3)s2)o1	-2.9%	nt	nt	nt	nt
CCCCS(=O)(=O)N1CCC(F)(c2nc(-c3ccccc3)no2)CC1	i	-0.2%	-1.5%	i	?
O=C(O)c1ccc2c(c1)n(Cc1ccc(F)cc1)c(=O)c1ccnn12	i	?	-8.0%	i	-19.4%
COc1ccc(-c2nc(C3CC3)nc3c2CN([S+](=O)([O-])c2cccs2)CC3)cc1	-1.6%	?	nt	nt	-28.1%
SMILES	GPT2 inhibitor	3T3 cytotox	hNpr1 antagonist	Luciferase inh	HEK293 tox
CC(C)(C)CN1CCOC[C@H]1c1ncc(-c2ccccc2)[nH]1	-7.5%[88.5 µM]	?	-12.2%[70.6 µM]	i	79.4µM*
CCN(C(=O)CCC(=O)N1CCc2nc3cc(-c4ccc(OC)cc4)[nH]n3c(=O)c2C1)c1ccccc1	-0.3%	?	-2.2%	15.8µM*	?
O=C(Cc1ccc(F)cc1)NCCNC(=O)c1cccc(-c2ccc(C(F)(F)F)cc2)c1	-9.0%	-27.3%	nt	nt	28.2µM*
COc1ccc(CN2C[C@H](O)C[C@H]2c2nc(-c3cccc(C)c3)no2)c2ccccc12	-21.8%[88.5 µM]	79.4µM*	-26.8%[70.6 µM]	20µM*	100µM*
CC1(COc2ccccc2)COc2ccc(C(=O)Nc3ccccc3)cc2N1 (stereo not given)	-12.8%[88.5 µM]	?	-6.4%[70.6 µM]	i	70.8µM*
Fc1ccc(Cc2nc3nccc(-c4ccncc4)n3n2)cc1	-2.9%	-13.1%	11.7%	i	-6.9%
O=C(NCCc1ccccc1F)c1ccc2nnc(-c3ccoc3)n2c1	-0.1%[88.5 µM]	?	nt	nt	?
Cc1cc(C)c2[nH]c(C(=O)N3CCCC3c3nc4ccccc4[nH]3)c(C)c2c1 (stereo not given)	-3.9%	?	-0.5%	i	?
COc1cc(OC)cc(-c2nn(-c3ccc(C)cc3C)c(OC(C)=O)c2-c2ccc(NC(C)=O)cc2)c1	12.6µM*	?	-18.0%	i	?
CCc1ncc(-c2c(-c3ccccc3)ncn2CCCOc2cccnc2)cn1	-3.1%	-0.3%	5.8%	i	i
CCc1[nH]c2ccc(CNC(=O)C3CC(=O)Nc4ccccc43)cc2c1C (stereo not given)	1.7%	?	-0.1%	17.8µM*	?
Cc1nn(-c2ccc(C(F)(F)F)cc2)c(C)c1[C@@H]1C=C[C@@H](NS(=O)(=O)c2cccs2)C1	-11.7%	?	-18.3%	i	?
CCOC(=O)CN1Cc2ccccc2N(CC(O)COc2ccc(OC)cc2)CCC1=O (stereo not given)	nt	-28.2%	nt	nt	?
COC(=O)[C@@H]1Cc2c([nH]c3ccccc23)[C@H]2C[C@@H](N3CCOCC3)C[C@@H](c3ccc(OC(F)(F)F)cc3)N21	-29.1%	44.7µM*	2.0%	i	?
COc1ccc(-c2cccc(C(=O)N3CCN(C(=O)c4ccccc4OC)CC3)c2)nn1	nt	i	nt	nt	2.3%
Cc1ccc(S(=O)(=O)N2CCN(C3CCN(CCC(C)C)C3=O)CC2)cc1Cl (stereo not given)	-1.5%	?	4.5%	i	?
CC1(COc2cccnc2)COc2ccc(C(=O)NCCc3ccccc3)cc2N1 (stereo not given)	3.2%[88.5 µM]	?	8.91µM*	?	?
C1CNCC(c2nc(C3CCOCC3)no2)C1 (stereo not given)	-8.4%	-4.3%	-9.2%	i	4.1%
CCc1ccccc1-n1nc(-c2c(C)nc3scc(CC(=O)NCCOC)n3c2=O)cc1C	i	i	2.3%	i	3.7%
